Assay results published in PubChem BioAssay (Tox21).
Results filed as inconclusive are left out. A call without a number means that no potency is given here. Calls of active or inactive are those of the source. Unless noted, calls come from the whole dose curve; as a rule, active = well fitted curve in the direction sought with a large enough effect in the repeat runs; inconclusive = weak or mixed curves; inactive = no such curve, though single readings can be large; an effect the other way counts as inactive or inconclusive.

How the values were obtained:
[1] = biological target: Luciferin 4-monooxygenase (Photinus pyralis) (UniProt P08659); assay: qHTS assay to identify small molecule inhibitors of firefly luciferase (AID 1224835); note: nearly all actives have a fitted effect of over 25% in size; note: potency is the fitted concentration of half-maximal effect
In short: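 Inhibition of purified Photinus luciferase is measured by luminescence. Substrate levels (D-luciferin, ATP) sit at their KM values. Each compound is tested in a concentration series.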

[2] = qHTS assay to identify small molecule agonists of the constitutive androstane receptor (CAR) signaling pathway - cell viability counter screen (AID 1224836); note: series mostly up to about 92 µM; nearly all actives have a fitted effect of over 45% in size
In short: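 Compound titrations (15 concentrations) went onto HepG2-CYP2B6-hCAR cells 4 h after seeding, alongside PK11195 at a final 0.75 uM; a 23 h, 37 C/5% CO2 incubation preceded CellTiter-Fluor viability measurement.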

[3] = qHTS assay to identify small molecule antagonists of the constitutive androstane receptor (CAR) signaling pathway - cell viability counter screen (AID 1224837); note: series mostly up to about 92 µM; nearly all actives have a fitted effect of over 45% in size
In short: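 Cytotoxicity counter-screen: CellTiter-Fluor fluorescence after 23 h compound exposure (15-point qHTS) in double-stable HepG2-CYP2B6-hCAR cells, with 50 nM CITCO added.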

[4] = biological target: Nuclear receptor subfamily 1 group I member 3 (Homo sapiens) (UniProt Q14994); assay: qHTS assay to identify small molecule antagonists of the constitutive androstane receptor (CAR) signaling pathway (AID 1224838);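 note: HepG2 cells stably expressing hCAR with CYP2B6 luciferase reporter stimulated by CITCO; nearly all actives have a fitted effect of over 40% in size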
In short: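 Antagonism measured as luciferase signal (ONE-Glo, 30 min, room temperature) in CAR-stimulated cells: HepG2-CYP2B6-hCAR double-stable line exposed 24 hr at 37 C to compound in a 15-point series plus 50 nM CITCO.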

[5] = biological target: Nuclear receptor subfamily 1 group I member 3 (Homo sapiens) (UniProt Q14994); assay: qHTS assay to identify small molecule agonists of the constitutive androstane receptor (CAR) signaling pathway (AID 1224839); note: nearly all actives have a fitted effect of over 15% in size; note: potency is the fitted concentration of half-maximal effect
In short: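 In this screen, CAR-driven CYP2B6 promoter activity is measured by luminescence in HepG2-CYP2B6-hCAR cells after 24 h with test compounds and 0.75 uM PK11195 (final concentration).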

[6] = qHTS assay to identify small molecule antagonists of the estrogen related receptor signaling pathway with the pleiotropic PPARgamma coactivator (PGC) from Tox21 10K library - cell viability counter screen (AID 1224840; active = well fitted cell-killing curve with a large enough effect in the repeat runs, not every such curve was filed as active; note: nearly all actives have a fitted effect of over 40% in size)
In short: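 Counter-screen for cytotoxicity: after 17.5 h compound exposure at 37 C, CellTiter-Fluor reagent added to PGC/ERR cells for 30 min and fluorescence read. Cells were seeded at 2,000 per well 6 h before dosing.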

[7] = qHTS assay to identify small molecule agonists of the estrogen related receptor signaling pathway with the pleiotropic PPARgamma coactivator (PGC) from Tox21 10K library (AID 1224842); note: nearly all actives have a fitted effect of over 15% in size; note: potency is the fitted concentration of half-maximal effect
In short: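 Luminescence from One-Glo (30 min, room temperature) measured after PGC/ERR cells had 18 h at 37 C with pinned compound (23 nL in DMSO). Cells had been seeded at 2,000 per well and pre-incubated 6 h.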

[8] = qHTS assay to identify small molecule antagonists of the estrogen related receptor (ERR) signaling pathway from Tox21 library - cell viability counter screen (AID 1224834); note: nearly all actives have a fitted effect of over 30% in size
In short: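 CellTiter-Fluor fluorescence, read after 30 min at 37 C, measures viability of ERR cells. Cells plated at 2,000/well and incubated 6 h before pin-tool compound addition, then exposed 17.5 hours at 37 C.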

[9] = biological target: Thyrotropin receptor (Homo sapiens) (UniProt P16473); assay: qHTS assay to identify small molecule agonists of the thyroid stimulating hormone receptor (TSHR) signaling pathway (AID 1224843; calls by dose curve; note: nearly all actives have a fitted effect of over 45% in size)
In short: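 Agonist activity read as cAMP rise via d2/cryptate HTRF competition, 1 h room-temperature detection, in HEK293 cells expressing TSHR. Fifteen-point titrations, each run in triplicate, with a 30 min room-temperature incubation beforehand.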

[10] = qHTS assay to identify small molecule antagonists of the estrogen related receptor signaling pathway with the pleiotropic PPARgamma coactivator (PGC) from Tox21 10K library (AID 1224841; call rule not given here; note: actives are mostly falling curves and most rising ones were filed inactive; nearly all actives have a fitted effect of over 50% in size; note: potency is the fitted concentration of half-maximal effect)
In short: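 Luminescence (One-Glo, 30 min at room temperature) after 18 h compound treatment at 37 C of PGC/ERR reporter cells plated at 2,000 cells/well and settled 6 h beforehand.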

Chain of Thyrotropin receptor (Homo sapiens) (P16473 whole entry, looked up): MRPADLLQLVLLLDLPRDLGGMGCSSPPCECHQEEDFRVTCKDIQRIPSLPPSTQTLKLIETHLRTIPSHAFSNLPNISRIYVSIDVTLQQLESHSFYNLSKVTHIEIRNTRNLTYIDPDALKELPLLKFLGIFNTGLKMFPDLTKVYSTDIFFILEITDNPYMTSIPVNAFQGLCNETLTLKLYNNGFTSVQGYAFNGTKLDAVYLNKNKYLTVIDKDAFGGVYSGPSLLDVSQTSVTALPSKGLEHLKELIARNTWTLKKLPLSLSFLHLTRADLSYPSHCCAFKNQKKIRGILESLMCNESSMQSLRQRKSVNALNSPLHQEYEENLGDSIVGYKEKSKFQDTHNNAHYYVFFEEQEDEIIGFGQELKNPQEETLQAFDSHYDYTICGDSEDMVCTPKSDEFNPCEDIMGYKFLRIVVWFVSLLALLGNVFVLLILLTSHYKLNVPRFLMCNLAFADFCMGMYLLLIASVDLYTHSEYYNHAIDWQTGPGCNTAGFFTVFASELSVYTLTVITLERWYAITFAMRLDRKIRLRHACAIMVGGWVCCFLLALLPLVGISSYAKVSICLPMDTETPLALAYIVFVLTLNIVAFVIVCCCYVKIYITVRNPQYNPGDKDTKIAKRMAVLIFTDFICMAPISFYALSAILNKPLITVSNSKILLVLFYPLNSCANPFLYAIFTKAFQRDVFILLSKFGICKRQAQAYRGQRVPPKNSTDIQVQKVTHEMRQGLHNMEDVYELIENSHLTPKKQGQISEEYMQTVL
Chain of Luciferin 4-monooxygenase (Photinus pyralis) (P08659 whole entry, looked up): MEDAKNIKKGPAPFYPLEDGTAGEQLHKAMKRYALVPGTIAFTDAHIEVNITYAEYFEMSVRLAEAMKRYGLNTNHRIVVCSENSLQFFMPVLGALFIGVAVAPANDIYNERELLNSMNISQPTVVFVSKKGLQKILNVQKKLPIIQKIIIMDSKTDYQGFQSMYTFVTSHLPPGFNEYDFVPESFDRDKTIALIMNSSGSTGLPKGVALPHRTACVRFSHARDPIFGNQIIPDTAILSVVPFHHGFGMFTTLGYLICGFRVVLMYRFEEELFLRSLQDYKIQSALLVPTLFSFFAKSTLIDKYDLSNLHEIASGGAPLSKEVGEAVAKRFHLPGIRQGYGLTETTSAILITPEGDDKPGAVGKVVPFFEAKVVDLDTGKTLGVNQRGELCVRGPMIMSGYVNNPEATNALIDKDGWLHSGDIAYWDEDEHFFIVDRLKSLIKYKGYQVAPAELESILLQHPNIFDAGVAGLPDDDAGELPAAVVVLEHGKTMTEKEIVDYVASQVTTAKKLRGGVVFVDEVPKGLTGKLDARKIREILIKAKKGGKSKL
Chain of Nuclear receptor subfamily 1 group I member 3 (Homo sapiens) (Q14994 whole entry, looked up): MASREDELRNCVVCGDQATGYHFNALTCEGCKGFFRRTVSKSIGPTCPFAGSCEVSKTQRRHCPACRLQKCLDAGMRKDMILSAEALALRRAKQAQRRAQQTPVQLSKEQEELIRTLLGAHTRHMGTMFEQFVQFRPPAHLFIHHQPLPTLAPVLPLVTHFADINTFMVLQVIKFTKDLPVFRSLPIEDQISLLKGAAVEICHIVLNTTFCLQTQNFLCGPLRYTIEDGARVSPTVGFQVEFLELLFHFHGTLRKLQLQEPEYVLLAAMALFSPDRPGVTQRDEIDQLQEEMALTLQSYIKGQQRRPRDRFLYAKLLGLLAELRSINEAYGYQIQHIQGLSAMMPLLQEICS

| SMILES | Potency [1] | Potency [2] | Potency [3] | Potency [4] | Potency [5] | Potency [6] | Potency [7] | Potency [8] | Potency [9] | Potency [10] |
| --- | --- | --- | --- | --- | --- | --- | --- | --- | --- | --- |
| COc1ccc(Nc2ccc(OC)cc2)cc1 | 20.4 µM (active) | inactive | inactive | inactive | 17.5 µM (active) | inactive | 27.8 µM (active) | – | – | – |
| CCCCCOc1ccc(C2SC(=O)NC2=O)cc1OCC (stereo not given) | – | inactive | inactive | inactive | – | inactive | – | inactive | – | – |
| CCCCOc1cc(C(=O)NCCN(CC)CC)c2ccccc2n1 | inactive | – | – | – | – | inactive | – | – | inactive | – |
| OCc1c2ccccc2cc2ccccc12 | – | inactive | inactive | – | – | inactive | inactive | inactive | – | 68.8 µM (active) |
| CC(C)(C)c1cccc(O)c1 | – | inactive | inactive | – | – | inactive | inactive | inactive | inactive | inactive |
| ICCc1ccccc1 | – | inactive | inactive | – | – | inactive | inactive | inactive | inactive | inactive |
| CCCCc1ccc2nc(NC(=O)OC)[nH]c2c1 | 3.47 µM (active) | inactive | – | inactive | 5.96 µM (active) | inactive | 3.76 µM (active) | – | – | inactive |
| CN1CCN(C2=Nc3ccccc3Oc3ccc(Cl)cc32)CC1 | inactive | – | inactive | inactive | – | inactive | inactive | – | inactive | – |
| CC(C)NC[C@@H](O)COc1cccc2ccccc12 | – | inactive | inactive | inactive | – | inactive | – | inactive | – | – |
| Cc1ccccc1C(=O)Nc1ccc(C(=O)N2CCCC(O)c3cc(Cl)ccc32)c(C)c1 (stereo not given) | – | – | – | – | – | inactive | inactive | – | – | inactive |
| Cc1ccc([N+](=O)[O-])c(N)c1 | – | inactive | inactive | inactive | inactive | inactive | inactive | – | inactive | inactive |
| COc1ccc2nc(NC(=O)Nc3ccccc3)sc2c1 | 0.389 µM (active) | inactive | inactive | inactive | – | inactive | – | – | inactive | – |
| CCc1cc2cc(OC)c(OC)cc2c(Cc2ccccc2)n1 | inactive | inactive | inactive | inactive | – | inactive | inactive | – | – | inactive |
| CCCCCCOc1ccc(N)cc1 | 31.7 µM (active) | inactive | inactive | inactive | 27.3 µM (active) | inactive | 12.2 µM (active) | – | – | inactive |
